Screens deposited in PubChem by several laboratories.
Plk1 PBD FP = Plk1 polo box domain binding inhibitors, primary screen, biochemical, fluorescence polarization; inhibition, %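 (tested at about 20 µM)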; Plk1 PBD phosphopeptide binding; actives 0.13% (n = 97,000); Serine/threonine-protein kinase PLK1 (Homo sapiens), P53350; in the data active means inhibition above about 34%, passing the limit was not always enough
PLK1 inh = human PLK1 kinase inhibitors, primary screen, biochemical, TR-FRET. Serine/threonine-protein kinase PLK1 (Homo sapiens), P53350. actives 0.53% (n = 97,000). recombinant PLK1 kinase, TR-FRET peptide phosphorylation. inhibition, % at 10 µM;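 active means inhibition of 50% or more in the single-concentration screen; inactive means inhibition below 50%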
ROCK2 inh = inhibitors of human ROCK2 kinase, primary screen, biochemical, high-throughput, luminescence | Rho-associated protein kinase 2 (Homo sapiens), O75116 | AID 604, 2007 | inhibition, % at 6 µM | purified ROCK2, Kinase-Glo ATP depletion luminescence | actives 0.35% (n = 60,000);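 active means inhibition above the screen-wide mean inhibition plus 3 SD, cut at about 18% in these data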
PKA inh = inhibitors of human PKA kinase activity, primary screen, biochemical, ATP-depletion luminescence, Kemptide substrate | cAMP-dependent protein kinase catalytic subunit alpha (Homo sapiens), P17612 | PKA Kemptide phosphorylation, Kinase-Glo ATP luminescence | inhibition, % at 6 µM | actives 0.1% (n = 65,000);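 active means inhibition above the screen-wide mean inhibition plus 3 SD, cut at about 21% in these data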
PLK1 inh conf = PLK1 kinase activity inhibitors, confirmation, biochemical, TR-FRET, duplicate runs. shares compounds with PLK1 inh. recombinant PLK1 kinase, TR-FRET peptide phosphorylation. inhibition, % at 10 µM. actives 20% (n = 210);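 active means inhibition at or above 50% in each of two repeat confirmation tests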
Plk1 interf = compound interference with Plk1 assay readout, artefact control for Plk1 kinase inhibitor project, biochemical, TR-FRET, compound added post-reaction; shares compounds with PLK1 inh; inhibition (interference), % at 10 µM; 210 tested, under 10 active; AID 756, 2007;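 active means both duplicate runs show 50% or greater inhibition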
PBD redox DR = redox cycling hydrogen peroxide generation, dose response, artefact control for Plk1 PBD inhibitor project, biochemical; redox cycling H2O2 generation, DTT, counter-screen; EC50, µM; shares compounds with Plk1 PBD FP; 120 tested, under 10 active; call rule not given here
Large screens that a line does not name were inactive (follow-up assays come after a bar, where shown). Sampled rows, rich in hits. Any-hit rate of the full collection: about 0.74%.

Cc1ccc2c(c1)CC1(CN2C)C(=O)NC(=O)N(c2cccc(C)c2C)C1=O (stereo not drawn)	none
O=[N+]([O-])c1ccc(N2CCNCC2)cc1NCC1CCCO1 (stereo not drawn)	Plk1 PBD FP 47 (no result: ROCK2 inh, PKA inh) | PBD redox DR inactive
COc1ccc2[nH]c(C)c(CCN3CCC(=O)C(C)C3C)c2c1 (stereo not drawn)	PLK1 inh 83 | PLK1 inh conf inactive | Plk1 interf inactive
Cc1[nH]c2ccccc2c1/C=N/O	none
Cc1ccccc1C(O)(Cc1ccccc1)C1CN2CCC1CC2 (stereo not drawn)	none (no result: ROCK2 inh, PKA inh)
Cc1ccc2c(c1)CC1(CN2C)C(=O)NC(=O)N(c2ccccc2C)C1=O (stereo not drawn)	Plk1 PBD FP 40 | PBD redox DR inactive
O=C1Nc2ccccc2/C1=C/c1cnc[nH]1	PLK1 inh 61 (no result: ROCK2 inh, PKA inh)
C1=C(c2c[nH]c3ccccc23)CCNC1	ROCK2 inh 28, PKA inh 21
c1ccc2c(c1)[nH]c1cnccc12	ROCK2 inh 24 (no result: Plk1 PBD FP, PLK1 inh)
CCN1CCN(Cc2nnnn2C(C)(C)C)CC1	ROCK2 inh 21, PKA inh 66
CCCCn1c(O)c(C=Nc2c(C)n(C)n(-c3ccccc3)c2=O)c(=O)[nH]c1=O	none
CCCC(C)(COC(N)=O)COC(=O)NC(C)C (stereo not drawn)	none (no result: Plk1 PBD FP, PLK1 inh)
Nc1ccccc1C(=O)OCCOc1ccccc1	none
FC(F)(F)C1=NC(C(F)(F)F)=NP(N2CCOCC2)(N2CCOCC2)=N1	none (no result: Plk1 PBD FP, PLK1 inh)
CN1C(=O)N(C)C(=O)C2(Sc3ccccc3C2=O)C1=O	Plk1 PBD FP 57 | PBD redox DR inactive
Cc1c2ccncc2c(C)c2c1[nH]c1ccccc12	ROCK2 inh 46, PKA inh 46 (no result: Plk1 PBD FP, PLK1 inh)
c1ccc2c3c([nH]c2c1)CNCC3	none (no result: Plk1 PBD FP, PLK1 inh)
CC(C)N1CC=C(c2c[nH]c3ccccc23)CC1	none
CN=C(SCc1cc2c(cc1Cl)OCO2)c1c(O)n(C)c(=O)n(C)c1=O	none
Cn1ncnc2c(=O)n(C)c(=O)nc1-2	ROCK2 inh 67 (no result: Plk1 PBD FP, PLK1 inh)
